# Source: PubChem BioAssay
# TEAD-YAP block: TEAD-YAP interaction inhibition | AID 1259422 | HEK-TIYL cells, TEAD-Gal4/YAP UAS-luciferase luminescence | 1.4% of 640,000 active | inhibition, % at 9.12 µM; in the data active = inhibition above about 32%;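 also: 0% = median of test compound wells and 100% = reference inhibitor wells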
# GPR151 activ: activates the human receptor GPR151; Q8TDV0; PathHunter beta-arrestin GPR151 cells, luminescence; activation, % at 11.2 µM; 1% of 650,000 active; AID 1508602; in the data active = activation above about 4.9%;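 also: 0% = median of compound wells and 100% = cells with positive control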
# MITF primary: human MITF inhibition, primary screen. AID 1259374. inhibition, % at 2.6 µM. O75030. 0.91% of 650,000 active. AlphaScreen MITF homodimerization, bead proximity signal; in the data active = inhibition above about 50%;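 also: 0% = vehicle wells with protein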
# Target sequence (O75030 whole entry, looked up): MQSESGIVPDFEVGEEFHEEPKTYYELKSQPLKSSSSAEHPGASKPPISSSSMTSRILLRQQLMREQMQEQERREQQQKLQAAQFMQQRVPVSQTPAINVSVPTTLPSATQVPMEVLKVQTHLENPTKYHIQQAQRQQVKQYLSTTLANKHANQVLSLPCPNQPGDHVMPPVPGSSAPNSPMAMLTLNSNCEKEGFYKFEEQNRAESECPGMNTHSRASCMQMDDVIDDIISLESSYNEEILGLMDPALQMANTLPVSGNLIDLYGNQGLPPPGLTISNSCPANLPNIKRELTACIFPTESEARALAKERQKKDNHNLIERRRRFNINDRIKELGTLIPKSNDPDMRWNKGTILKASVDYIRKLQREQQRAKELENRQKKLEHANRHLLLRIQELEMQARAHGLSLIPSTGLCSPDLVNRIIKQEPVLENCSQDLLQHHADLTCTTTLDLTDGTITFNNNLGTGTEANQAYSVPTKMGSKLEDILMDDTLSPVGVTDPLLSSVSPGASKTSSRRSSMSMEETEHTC
# FBW7 activator: activators of human E3 ligase FBW7. AID 1259310. AlphaScreen FBW7–phospho-cyclin E peptide binding, activator screen. normalized activity (activation), % at 26.1 µM. 0.13% of 650,000 active; in the data active = normalized activity above about 1.9%;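 also: purified mutant Fbw7 with reduced substrate affinity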
# The depositor's hits bear a star. Hits are enriched below; roughly 3.4% of the tested compounds scored in any of these assays.
SMILES,TEAD-YAP block,GPR151 activ,MITF primary,FBW7 activator
COc1ccc(CN2CCN(C(=O)c3ccc(S(=O)(=O)c4ccc(F)cc4)c([N+](=O)[O-])c3)CC2)c(OC)c1OC,43*,-1,-11,0
COc1nn(C)cc1C(=O)N1CCCC(C(=O)N2CCN(c3cccc(Cl)c3)CC2)C1 (centres undefined),42*,-1,0,0
COc1ccc(CCn2c(=S)[nH]c3cc(C(=O)N4CCOCC4)ccc3c2=O)cc1OC,9,4,-20,0
CC1=CC(C)C(COC(=O)CN2CCOCC2)C(C)C1 (centres undefined),-4,0,15,0
COC(=O)c1c(-c2ccc(C)c(C)c2)csc1NC(=O)/C=C/C(=O)O,33*,1,-11,0
CC(C)N1C(=O)CC(Nc2ccc(N3CCOCC3)cc2)C1=O (centres undefined),-27,0,1,0
Cn1cnnc1SCC(=O)Nc1ccc2c(c1)oc1ccccc12,-49,0,20,0
O=C(CN1CCCCC1)Nc1c2c(nc3ccccc13)N(c1ccccc1)CC2,0,1,32,0
COc1ccc(OCC(=O)Nc2nccs2)cc1,68*,-7,2,0
Cc1cc(OCCCN2CCOCC2)ccc1C(C)C,-17,-1,18,0
C#CCOC(=O)CCCC(=O)Nc1ccc([N+](=O)[O-])cc1Cl,4,0,6,0
CSc1nsc(SC)c1NC(=O)OC1CCCC1,7,-1,11,0
CCOCCCNC(=O)CN1CC(=O)N2CCCC2C1=O (centres undefined),1,-3,13,1
COc1ccc(-c2ocnc2C(=O)N2CCN(CC(N)=O)CC2)cc1OC,6,0,6,0
COc1ccc(Cl)c2sc(NC(=O)c3ccco3)nc12,4,3,0,2.1*
CC(Sc1nnc(-c2ccc(C(C)(C)C)cc2)o1)C(=O)Nc1nccs1 (centres undefined),52*,3,50,-1
Nc1ccc(OCc2ccccc2Cl)cc1,72*,-1,24,0
O=C(NCCO)c1cccc(-c2cnc3c(Nc4ccc(F)c(Cl)c4)nccn23)c1,74*,-4,10,0
CCOC(=O)C1CCN(C(=O)COC(=O)c2cc(O)c(O)c(O)c2)CC1,3,0,90*,0
COc1cc(-c2ccc(NC(=O)C3CCCO3)c(OC)c2)ccc1NC(=O)C1CCCO1 (centres undefined),-7,4,-4,0
O=C(c1ccc(F)cc1)N1CCN(Cc2ccccc2Br)CC1,7,1,50,0
CCOc1cc2c(c([N+](=O)[O-])c1)NC(C(=O)O)C1CC=CC21 (centres undefined),13,-1,73*,-1
Nc1ncnc(N/N=C/c2ccc3ncccc3c2)c1[N+](=O)[O-],86*,-1,13,0
COc1cc(C(=O)Nc2cccc(-c3nc4ccccc4c(=O)o3)c2)cc(OC)c1OC,-2,0,21,0
O=C(Cn1cnc([N+](=O)[O-])c1[N+](=O)[O-])Nc1ccc(Cl)cc1,87*,0,2,0
SMILES,TEAD-YAP block,GPR151 activ,MITF primary,FBW7 activator
COC(CNS(=O)(=O)c1ccc(Oc2ccc(S(=O)(=O)NCC(OC)OC)cc2)cc1)OC,49*,2,-9,0
CCOC(=O)C1=C(C)NC2=C(C(=O)CC(C)(C)C2)C1c1ccc(O)cc1 (centres undefined),6,0,1,0
COc1cccc(C2C=C(c3ccc(C)cc3)Nc3nnnn32)c1 (centres undefined),32*,0,4,0
CN(Cc1n[nH]c2c1CCCCC2)C(=O)CC1(c2ccccc2Cl)CC(=O)N(C)C1=O (centres undefined),-3,1,5,0
O=C(NCCOc1ccccc1)c1cc(NCc2ccc3c(c2)OCO3)nc2ccccc12,-6,6.1*,13,0
COc1cc(C(=O)N2CCCc3ccccc32)cc(OC)c1OC,-1,1,10,0
CC(C)(C)NS(=O)(=O)c1ccc(NC(=O)COc2ccc3ccccc3c2)cc1,10,1,0,0
Nc1ccc2nc(/C=C/c3ccccc3)[nH]c2c1,15,-9,10,0
COc1cccc(/C=C2/SC(=S)N(CCCC(=O)O)C2=O)c1OC,80*,-1,1,0
Clc1ccc(/C=N/Nc2nncc3ccccc23)cc1Cl,-28,1,17,0
COc1ccc(/C=C2\N=C(c3ccc(C)cc3)NC2=O)cc1,14,0,6,1
CCOc1ccc2c(c1)/C(=C1/SC(C(C)=O)=C(c3ccccc3)S1)C(=S)C(C)(C)N2,4,-1,7,0
Cn1cc(-c2ccc(Nc3ncc4ccc(-c5cnn(CCN6CCOCC6)c5)cc4n3)cc2)cn1,51*,0,3,0
COc1ccc(N2C(=O)CSC2c2cccc([N+](=O)[O-])c2)c(OC)c1 (centres undefined),46*,-1,-4,0
